Laboratory results from PubChem BioAssay (NCATS).
Records with an inconclusive call do not appear. Calls of active or inactive are those of the source. Unless noted, calls come from the whole dose curve; as a rule, active = well fitted curve in the direction sought with a large enough effect; inconclusive = small, poorly fitted or top-dose-only effect, or another doubt; inactive = no such curve, though single readings can be large; an effect the other way counts as inactive or inconclusive.

Legend:
[1] = target: Thyrotropin receptor (Homo sapiens) (UniProt P16473); assay: qHTS Assay for Antagonists of the Thyroid Stimulating Hormone Receptor (AID 488980); note: series mostly up to about 58 µM
Outline: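 Cells expressing human TSHR (HEK293) are dispensed in HBSS/HEPES containing 70 uM RO 20-1724, compound is added, then TSH at EC80 (4 nM final). Antibody in lysis buffer follows, 30 minutes at room temperature before HTRF detection.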

[2] = target: D(1A) dopamine receptor (Homo sapiens) (UniProt P21728); assay: HTS Assay for Allosteric Agonists of the Human D1 Dopamine Receptor: Primary Screen for Agonists (AID 488981)
Sequence of D(1A) dopamine receptor (Homo sapiens) (P21728 whole entry, looked up): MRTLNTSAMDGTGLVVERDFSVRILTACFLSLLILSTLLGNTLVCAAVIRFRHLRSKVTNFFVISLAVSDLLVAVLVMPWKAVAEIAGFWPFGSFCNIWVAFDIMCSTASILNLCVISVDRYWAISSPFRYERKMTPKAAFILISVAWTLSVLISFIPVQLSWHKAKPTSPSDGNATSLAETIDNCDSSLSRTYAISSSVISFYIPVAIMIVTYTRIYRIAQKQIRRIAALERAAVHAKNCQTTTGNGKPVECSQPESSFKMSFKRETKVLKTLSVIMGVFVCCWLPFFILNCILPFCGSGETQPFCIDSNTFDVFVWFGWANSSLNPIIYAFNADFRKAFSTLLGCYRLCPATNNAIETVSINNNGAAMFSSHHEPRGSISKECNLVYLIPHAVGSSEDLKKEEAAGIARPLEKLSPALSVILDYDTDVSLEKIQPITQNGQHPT
Outline: (§1)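 Tetracycline-induced HEK293 T-REx cells force-coupled to calcium signalling were incubated overnight at 30 C and dye-loaded at room temperature. Calcium flux over 180 s after compound addition flagged agonists; a further 180 s read after EC20 dopamine flagged potentiators.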

[3] = target: D(1A) dopamine receptor (Homo sapiens) (UniProt P21728); assay: HTS Assay for Allosteric Agonists of the Human D1 Dopamine Receptor: Primary Screen for Potentiators (AID 488982)
Outline: as §1

[4] = target: D(1A) dopamine receptor (Homo sapiens) (UniProt P21728); assay: HTS Assay for Allosteric Agonists of the Human D1 Dopamine Receptor: Primary Screen for Antagonists (AID 488983);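 note: calcium flux response to an EC80 dopamine challenge measured with no-wash dye; nearly all actives have a fitted effect of over 65% in size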
Outline: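 Calcium flux readout, no-wash dye, inducible HEK293 T-REx D1 line (force-coupled). Compound added after 10 s baseline, 180 s kinetic read; then dopamine at EC80, further 180 s read.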

[5] = Validation screen for small molecules that induce genotoxicity in human embryonic kidney (HEK293T) cells expressing luciferase-tagged ELG1 (AID 493106)
Outline: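 qHTS format; 2,000 HEK293T ELG1-luc cells/well; 23 nL compound via pin tool; 16 hr, 37 °C/5% CO2; ONE-Glo, 30 min RT; luminescence read.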

[6] = target: ATPase family AAA domain-containing protein 5 (Homo sapiens) (UniProt Q96QE3); assay: Validation screen for small molecules that inhibit ELG1-dependent DNA repair in human embryonic kidney (HEK293T) cells expressing luciferase-tagged ELG1 (AID 493107);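 note: cells co-treated with the DNA-damaging agent 5-fluorouridine alongside compound; series mostly up to about 46 µM; inhibitors lower the ELG1-luciferase luminescence signal; nearly all actives have a fitted effect of over 70% in size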
Sequence of ATPase family AAA domain-containing protein 5 (Homo sapiens) (Q96QE3 whole entry, looked up, the tested form may be a part): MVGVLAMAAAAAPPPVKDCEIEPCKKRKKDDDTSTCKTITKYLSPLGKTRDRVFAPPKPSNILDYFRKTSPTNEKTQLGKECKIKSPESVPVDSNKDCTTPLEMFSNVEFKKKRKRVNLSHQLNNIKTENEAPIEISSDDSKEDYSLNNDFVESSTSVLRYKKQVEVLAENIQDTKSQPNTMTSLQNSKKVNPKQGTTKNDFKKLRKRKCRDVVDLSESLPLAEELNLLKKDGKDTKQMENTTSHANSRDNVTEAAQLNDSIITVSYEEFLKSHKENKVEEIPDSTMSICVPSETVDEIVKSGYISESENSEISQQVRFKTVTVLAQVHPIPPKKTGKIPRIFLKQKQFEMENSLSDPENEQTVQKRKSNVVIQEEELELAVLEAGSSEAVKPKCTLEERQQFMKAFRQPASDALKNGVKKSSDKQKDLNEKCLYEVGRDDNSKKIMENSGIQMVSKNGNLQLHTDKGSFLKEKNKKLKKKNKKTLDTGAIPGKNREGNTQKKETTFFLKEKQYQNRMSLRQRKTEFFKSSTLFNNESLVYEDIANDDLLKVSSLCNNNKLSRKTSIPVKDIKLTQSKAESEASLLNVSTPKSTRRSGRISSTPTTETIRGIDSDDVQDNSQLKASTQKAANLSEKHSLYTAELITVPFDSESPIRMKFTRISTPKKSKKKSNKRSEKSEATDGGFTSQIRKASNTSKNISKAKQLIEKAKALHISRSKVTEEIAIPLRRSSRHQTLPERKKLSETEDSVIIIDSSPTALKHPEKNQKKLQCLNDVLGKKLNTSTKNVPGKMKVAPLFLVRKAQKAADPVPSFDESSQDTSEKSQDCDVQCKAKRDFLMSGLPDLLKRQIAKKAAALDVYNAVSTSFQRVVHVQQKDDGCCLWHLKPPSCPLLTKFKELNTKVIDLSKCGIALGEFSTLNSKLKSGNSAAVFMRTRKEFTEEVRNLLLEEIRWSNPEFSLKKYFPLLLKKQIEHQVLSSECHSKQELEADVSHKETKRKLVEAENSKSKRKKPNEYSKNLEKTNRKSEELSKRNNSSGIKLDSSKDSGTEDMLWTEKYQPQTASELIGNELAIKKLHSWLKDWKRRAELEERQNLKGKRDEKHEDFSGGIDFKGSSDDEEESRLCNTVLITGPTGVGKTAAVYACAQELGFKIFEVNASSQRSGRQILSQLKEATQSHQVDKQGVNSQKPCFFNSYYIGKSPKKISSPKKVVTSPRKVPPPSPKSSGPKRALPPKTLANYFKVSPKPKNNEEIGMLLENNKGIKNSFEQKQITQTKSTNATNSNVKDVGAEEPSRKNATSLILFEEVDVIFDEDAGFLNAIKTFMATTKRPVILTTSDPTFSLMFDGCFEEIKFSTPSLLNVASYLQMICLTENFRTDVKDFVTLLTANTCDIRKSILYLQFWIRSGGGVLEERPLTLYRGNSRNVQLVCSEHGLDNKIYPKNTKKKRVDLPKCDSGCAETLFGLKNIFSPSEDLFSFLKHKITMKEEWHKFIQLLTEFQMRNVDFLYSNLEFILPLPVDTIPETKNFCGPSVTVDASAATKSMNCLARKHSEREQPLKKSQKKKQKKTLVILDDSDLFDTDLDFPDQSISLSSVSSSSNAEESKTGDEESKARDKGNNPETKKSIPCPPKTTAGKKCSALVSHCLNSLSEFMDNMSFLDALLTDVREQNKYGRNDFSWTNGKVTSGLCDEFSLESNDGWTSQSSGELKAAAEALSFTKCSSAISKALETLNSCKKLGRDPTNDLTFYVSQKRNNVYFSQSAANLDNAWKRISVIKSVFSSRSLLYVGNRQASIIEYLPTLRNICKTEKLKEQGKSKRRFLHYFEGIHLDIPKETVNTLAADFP
Outline: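 ELG1-luciferase HEK293T reporter; 5-fluorouridine + compound/DMSO, 16 hr, 37 °C, 5% CO2; ONE-Glo 30 min RT; luminescence read, qHTS format.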

[7] = Nrf2 qHTS screen for inhibitors: Validation (AID 493153; active = well fitted inhibition curve with a large enough effect in the main read-out, with a control signal flat, not every such curve was filed as active); details: viability change: measured here: cytotoxicity max response
Outline: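 Concentration-response test in A549 ARE_Fluc reporter cells (5% FBS OPTI-MEM), compound exposure 18-24 h at 37°C, 5% CO2. Cell viability measured first by CellTiter-Fluor fluorescence; ARE-driven luciferase luminescence then measured as Nrf2 activity.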

[8] = qHTS for Inhibitors of Cell Surface uPA Generation: Validation Assay (AID 493164);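 note: RAW 264.7 macrophage cells exposed to compound for 18 h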
Outline: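 Compounds are titrated over seven points (2.45 nM–38.3 uM final) onto pre-plated RAW 264.7 cells and incubated for 18 h. Retained intracellular ATP, measured with ATP-Lite, indicates blocked lethal factor entry.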

[9] = target: Galactokinase (Homo sapiens) (UniProt P51570); assay: qHTS Validation Assay for Inhibitors of Human Galactokinase (GALK) (AID 493189)
Sequence of Galactokinase (Homo sapiens) (P51570 whole entry, looked up): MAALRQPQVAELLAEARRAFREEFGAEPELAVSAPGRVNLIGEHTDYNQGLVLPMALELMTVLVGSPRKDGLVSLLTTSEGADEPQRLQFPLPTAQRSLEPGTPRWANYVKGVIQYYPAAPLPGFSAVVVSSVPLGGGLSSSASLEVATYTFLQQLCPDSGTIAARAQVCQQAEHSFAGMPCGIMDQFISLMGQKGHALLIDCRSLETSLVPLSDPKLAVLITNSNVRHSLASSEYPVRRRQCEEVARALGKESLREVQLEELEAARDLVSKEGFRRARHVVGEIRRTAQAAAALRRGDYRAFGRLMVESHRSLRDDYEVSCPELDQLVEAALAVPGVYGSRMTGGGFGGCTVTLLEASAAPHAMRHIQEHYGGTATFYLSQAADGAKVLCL
Outline: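 Compounds were pin-transferred into ATP buffer, then GALK-galactose mix was added (final 5 nM enzyme, 100 uM galactose, 35 uM ATP). After 1 h at room temperature, remaining ATP was measured luminescently.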

[10] = target: Phosphoglycerate kinase, glycosomal (Trypanosoma brucei brucei) (UniProt P07378); assay: qHTS Validation Assay to Find Inhibitors of Phosphoglycerate Kinase (AID 504547)
Outline: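 In TEA buffer (100mM, pH 7.6) containing 5mM MgCl2 and 0.01% Tween-20, the GAPDH-coupled PGK reaction proceeded for 60 minutes at room temperature before a single luminescence reading using Kinase-Glo Plus.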

[11] = target: phosphoglycerate mutase (Leishmania major) (UniProt Q4Q090); assay: qHTS Validation Assay to Find Inhibitors of Phosphoglycerate Mutase (AID 504548);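 note: end-point luminescence from Kinase-GloPlus after the PGAM reaction; series mostly up to about 58 µM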
Outline: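 Inhibition of L. major PGAM was assessed by Kinase-GloPlus luminescence following a 45-minute room-temperature reaction with enzyme at 1.25nM final.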

[12] = qHTS for Inhibitors of ATXN expression: Validation (AID 588378); note: series mostly up to about 57 µM; nearly all actives have a fitted effect of over 75% in size
Outline: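 Validation of ATXN2 expression inhibitors uses a cell-based luciferase fusion reporter in HEK293 cells, with 24 h compound exposure and paired viability (fluorescence) and reporter (luminescence) end-point reads.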

[13] = target: DNA dC->dU-editing enzyme APOBEC-3G (Homo sapiens) (UniProt Q9HC16); assay: qHTS for inhibitors of Vif-A3G interactions: Validation (AID 588379)
Outline: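 Yellow fluorescence (Ex 488, Em 500-530) of Vif-coexpressing HeLa A3G-eYFP cells, scanned by Acumen cytometer, reports blocked A3G degradation. Cells plated at 700/well overnight at 37 deg C before compound addition, then a further overnight compound incubation at 37 deg C.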

[14] = target: Voltage-gated inwardly rectifying potassium channel KCNH2 (Homo sapiens) (UniProt Q12809); assay: qHTS Assay for Small Molecule Inhibitors of the Human hERG Channel Activity (AID 588834);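 note: U2OS cells transduced with hERG by BacMam; top concentration of the series differs between compounds; lower thallium flux fluorescence means stronger hERG block; nearly all actives have a fitted effect of over 50% in size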
Sequence of Voltage-gated inwardly rectifying potassium channel KCNH2 (Homo sapiens) (Q12809 whole entry, looked up): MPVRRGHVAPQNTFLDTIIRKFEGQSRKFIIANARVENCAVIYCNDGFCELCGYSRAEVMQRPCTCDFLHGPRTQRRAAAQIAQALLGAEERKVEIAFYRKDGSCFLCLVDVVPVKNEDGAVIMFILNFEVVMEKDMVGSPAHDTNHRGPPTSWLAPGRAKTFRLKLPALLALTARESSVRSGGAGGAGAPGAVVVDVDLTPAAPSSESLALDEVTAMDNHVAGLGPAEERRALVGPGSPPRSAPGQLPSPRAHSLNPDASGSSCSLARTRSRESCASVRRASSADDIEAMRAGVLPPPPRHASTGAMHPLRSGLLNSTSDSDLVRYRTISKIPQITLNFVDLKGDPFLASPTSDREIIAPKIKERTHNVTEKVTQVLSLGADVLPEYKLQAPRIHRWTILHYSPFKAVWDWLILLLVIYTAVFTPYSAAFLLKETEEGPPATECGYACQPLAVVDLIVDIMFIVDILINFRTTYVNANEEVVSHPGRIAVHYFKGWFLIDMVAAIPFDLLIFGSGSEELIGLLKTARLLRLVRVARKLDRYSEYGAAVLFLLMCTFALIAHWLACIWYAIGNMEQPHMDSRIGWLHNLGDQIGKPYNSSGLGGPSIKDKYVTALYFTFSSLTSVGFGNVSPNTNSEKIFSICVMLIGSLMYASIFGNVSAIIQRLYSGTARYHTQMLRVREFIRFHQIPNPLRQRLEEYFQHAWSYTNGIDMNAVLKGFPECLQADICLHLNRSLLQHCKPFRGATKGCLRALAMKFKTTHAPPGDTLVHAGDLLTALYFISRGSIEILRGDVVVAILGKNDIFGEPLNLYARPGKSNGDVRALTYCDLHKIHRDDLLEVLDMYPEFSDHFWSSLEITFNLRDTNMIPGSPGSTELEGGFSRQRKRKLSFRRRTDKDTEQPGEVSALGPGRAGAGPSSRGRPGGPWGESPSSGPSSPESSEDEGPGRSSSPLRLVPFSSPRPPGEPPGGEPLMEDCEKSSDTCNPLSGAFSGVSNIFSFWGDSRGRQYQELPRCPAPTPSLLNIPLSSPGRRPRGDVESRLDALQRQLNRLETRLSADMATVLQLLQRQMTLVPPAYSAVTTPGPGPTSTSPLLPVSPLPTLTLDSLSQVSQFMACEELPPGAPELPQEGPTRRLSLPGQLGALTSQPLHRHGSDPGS
Outline: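 Cells were infected with hERG-BacMam virus for 4 hrs at room temperature, grown overnight, then seeded at 2000/well. After dye loading and roughly 10 min compound treatment, thallium influx was triggered and fluorescence recorded.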

[15] = target: Glutaminase kidney isoform, mitochondrial (Homo sapiens) (UniProt O94925); assay: qHTS for Inhibitors of Glutaminase (GLS): LOPAC Validation (AID 624146); note: potency is the fitted concentration of half-maximal effect; nearly all actives have a fitted effect of over 60% in size
Sequence of Glutaminase kidney isoform, mitochondrial (Homo sapiens) (O94925 whole entry, looked up, canonical isoform): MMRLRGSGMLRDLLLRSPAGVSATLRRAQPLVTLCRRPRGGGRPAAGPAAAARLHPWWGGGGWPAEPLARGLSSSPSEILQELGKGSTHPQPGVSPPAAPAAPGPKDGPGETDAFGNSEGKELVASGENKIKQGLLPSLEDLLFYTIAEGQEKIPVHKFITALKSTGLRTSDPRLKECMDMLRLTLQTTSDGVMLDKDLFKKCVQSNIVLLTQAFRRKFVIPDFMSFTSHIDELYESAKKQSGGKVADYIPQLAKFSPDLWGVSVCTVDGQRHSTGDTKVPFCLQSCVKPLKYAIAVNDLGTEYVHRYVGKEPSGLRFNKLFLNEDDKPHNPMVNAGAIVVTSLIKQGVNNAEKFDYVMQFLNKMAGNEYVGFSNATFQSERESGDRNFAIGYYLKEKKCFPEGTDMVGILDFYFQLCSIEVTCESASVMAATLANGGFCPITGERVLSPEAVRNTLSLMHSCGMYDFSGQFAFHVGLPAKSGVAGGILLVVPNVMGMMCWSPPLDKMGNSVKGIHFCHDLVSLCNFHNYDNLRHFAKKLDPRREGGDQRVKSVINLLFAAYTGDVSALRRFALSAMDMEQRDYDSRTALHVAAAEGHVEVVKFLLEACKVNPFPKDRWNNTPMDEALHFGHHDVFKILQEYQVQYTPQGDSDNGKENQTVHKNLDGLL
Outline: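 hKGA in 45 mM KH2PO4 (pH 8.2), 0.02% Tween-20 with compound, then 1mM L-Glutamine (stock as added) plus glutamate oxidase/HRP/Amplex red coupling mix. Fluorescence read initially and after 30 min at RT; signal change reflects glutamate formation.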

[16] = qHTS of Trypanosoma Brucei Inhibitors: LOPAC Validation (AID 624147)
Outline: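 Luminescent Kinase-Glo Plus end-point after 45 min room-temperature reaction of T. brucei pyruvate kinase started with 130 uM ADP (final). Buffer TEA 50 mM pH 7.2 with KCl, MgCl2, BSA, Tween-20; titration-based qHTS with fitted concentration-effect curves.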

[17] = target: Glucagon-like peptide 1 receptor (Homo sapiens) (UniProt P43220); assay: qHTS of GLP-1 Receptor Agonists: LOPAC Validation (AID 624148);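 note: higher luminescence signal means agonism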
Sequence of Glucagon-like peptide 1 receptor (Homo sapiens) (P43220 whole entry, looked up): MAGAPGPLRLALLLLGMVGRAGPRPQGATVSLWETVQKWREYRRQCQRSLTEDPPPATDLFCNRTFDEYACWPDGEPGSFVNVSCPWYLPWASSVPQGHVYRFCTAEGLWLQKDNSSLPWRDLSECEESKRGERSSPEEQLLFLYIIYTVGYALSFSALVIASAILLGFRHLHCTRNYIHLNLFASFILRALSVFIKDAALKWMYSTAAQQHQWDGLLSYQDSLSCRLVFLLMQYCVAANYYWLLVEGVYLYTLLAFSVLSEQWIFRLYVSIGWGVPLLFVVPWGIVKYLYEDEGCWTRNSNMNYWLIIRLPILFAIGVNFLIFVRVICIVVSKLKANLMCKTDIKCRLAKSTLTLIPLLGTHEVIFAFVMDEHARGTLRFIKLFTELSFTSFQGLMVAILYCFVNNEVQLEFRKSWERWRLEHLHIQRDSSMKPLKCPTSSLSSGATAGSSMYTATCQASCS
Outline: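 HEK293 cells stably co-expressing a cAMP-responsive luciferase reporter and a hypersensitive GLP-1R were plated 12 h at 37 °C and exposed to compounds for 4-6 hr at 37 °C, 5% CO2. Luminescence was read 12 min after adding detection reagent.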

[18] = qHTS of Nrf2 Activators: LOPAC Validation (AID 624149)
Outline: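 AREc32_Fluc cells, 1000/well, OPTI-MEM + 5% FBS, o/n 37 deg C 5% CO2; compound pin-transfer, 24 hr 37 deg C; Steady-Glo 30 min RT, luminescence read.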

[19] = HTS Assay for Allosteric Antagonists of the Human D2 Dopamine Receptor: Hit Validation in HTRF (AID 624455)
Outline: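 HTRF read-out; cells stably expressing D1 receptor; hits scored for inhibition of D1-mediated response. Primary screen: calcium flux, force-coupled inducible Hek293 Trex D2 line, antagonism vs EC80 dopamine.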

[20] = target: Arylsulfatase A (Homo sapiens) (UniProt P15289); assay: qHTS screen for enhancers of Arylsulfatase A (ASA1): LOPAC Validation Assay (AID 720538)
Outline: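 First, ASA-I179S fibroblasts from an MLD patient adhered for 6 hrs. Next, compounds were added for 48h. Then pNCS substrate (0.5mM final) with lysis buffer reacted 14h at room temperature before NaOH stop and fluorescence measurement.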

[21] = qHTS for compounds that reverse cellular toxicity of Amyloid beta (A-beta) peptide in yeast: LOPAC Validation Assay (AID 720559)
Outline: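 Activity is expressed relative to DMSO and an equimolar ferric chloride/clioquinol mix. Compounds were pinned into medium with A-beta-expressing yeast, grown 48 hr at 30 C, then read by absorbance at 600 nm.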

N#C/C(=C\c1ccc(O)c(O)c1)C(=O)Nc1ccccc1
-12%: viability change [7]
inactive: outcome [1] | outcome [2] | outcome [3] | outcome [4] | Potency [5] | Potency [6] | outcome [7] | outcome [8] | outcome [9] | Potency [10] | outcome [11] | Potency [12] | Potency [13] | Potency [14] | outcome [16] | outcome [17] | outcome [18] | outcome [19] | Potency [20] | outcome [21]
active: Potency [15] 631 nM
